A number with no mark means an inactive call. Results filed as inconclusive are left out. Entries that show only a call come without a potency. The source made the active and inactive calls. Unless noted, calls follow the shape of the dose curve; as a rule, active = well fitted curve in the direction sought with a large enough effect in the repeat runs; inconclusive = weak or mixed curves; inactive = no such curve, though single readings can be large; an effect the other way counts as inactive or inconclusive.
Experiments:
[1] = qHTS assay to identify small molecule antagonists of the estrogen related receptor (ERR) signaling pathway from Tox21 library - cell viability counter screen (AID 1224834); also: nearly all actives have a fitted effect of over 30% in size; also: potency is read from the fitted curve at half-maximal effect
Method in brief: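 Fluorescence from CellTiter-Fluor gives the viability read-out, taken 30 min after reagent addition. Before that, ERR cells seeded 6 h earlier were incubated with compounds for 17.5 h at 37 C.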

[2] = molecular target: Luciferin 4-monooxygenase (Photinus pyralis) (UniProt P08659); experiment: qHTS assay to identify small molecule inhibitors of firefly luciferase (AID 1224835); also: nearly all actives have a fitted effect of over 25% in size
Method in brief: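 Biochemical qHTS: compounds run as interplate titrations against purified firefly enzyme, with D-luciferin and ATP each at its KM concentration. Light output recorded by CCD imaging.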

[3] = qHTS assay to identify small molecule agonists of the constitutive androstane receptor (CAR) signaling pathway - cell viability counter screen (AID 1224836); also: nearly all actives have a fitted effect of over 45% in size
Method in brief: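 23 h treatment, 37 C, 5% CO2. Cell line: HepG2 stably expressing hCAR with a CYP2B6-2.2kb construct. Co-treatment: PK11195, 0.75 uM final. Read-out: CellTiter-Fluor fluorescence intensity.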

[4] = qHTS assay to identify small molecule antagonists of the constitutive androstane receptor (CAR) signaling pathway - cell viability counter screen (AID 1224837); also: nearly all actives have a fitted effect of over 45% in size
Method in brief: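 HepG2-CYP2B6-hCAR cells, 2500/well, 4 hr pre-incubation; compound titration, 15 conc.; CITCO 50 nM final; 23 hr, 37 C/5% CO2; CellTiter-Fluor, fluorescence intensity.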

[5] = molecular target: Nuclear receptor subfamily 1 group I member 3 (Homo sapiens) (UniProt Q14994); experiment: qHTS assay to identify small molecule agonists of the constitutive androstane receptor (CAR) signaling pathway (AID 1224839);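 also: HepG2 cells stably carrying human CAR and a CYP2B6 luciferase reporter; nearly all actives have a fitted effect of over 15% in size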
Method in brief: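 Compounds tested at 15 concentrations on HepG2 cells stably harbouring hCAR and CYP2B6-2.2kb reporter constructs, co-treated with PK11195 (0.75 uM final), 24 h at 37 C; luminescent reporter signal quantified.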

[6] = qHTS assay to identify small molecule antagonists of the estrogen related receptor signaling pathway with the pleiotropic PPARgamma coactivator (PGC) from Tox21 10K library - cell viability counter screen (AID 1224840; active = well fitted cell-killing curve with a large enough effect in the repeat runs, not every such curve was filed as active; also: nearly all actives have a fitted effect of over 40% in size)
Method in brief: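 PGC/ERR cells, 2,000/well; 6 h pre-incubation 37 C/5% CO2; cpd in DMSO via pin tool; 17.5 h 37 C; CellTiter-Fluor, 30 min; fluorescence.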

[7] = molecular target: Thyrotropin receptor (Homo sapiens) (UniProt P16473); experiment: qHTS assay to identify small molecule agonists of the thyroid stimulating hormone receptor (TSHR) signaling pathway (AID 1224843; calls by dose curve; also: nearly all actives have a fitted effect of over 45% in size)
Method in brief: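 Steps: seed 800 TSHR-HEK293 cells per well; add test compound and hold 30 min at ambient temperature; dispense cAMP-d2 then anti-cAMP cryptate; incubate 1 h at ambient; measure fluorescence intensity.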

[8] = qHTS assay to identify small molecule agonists of the hypoxia (HIF-1) signaling pathway - cell viability counter screen (AID 1224844; calls by dose curve; also: nearly all actives have a fitted effect of over 50% in size; also: potency is read from the fitted curve at half-maximal effect)
Method in brief: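 ME-180 HRE-bla cells, 2,000/well, 0.5% dialyzed FBS; 5 hr settle, 17 hr compound at 37C/5% CO2; CCF4-AM reporter read first, then CellTiter-Glo luminescence after 30 min RT.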

[9] = qHTS assay to identify small molecule agonists of H2AX (AID 1224845; active = well fitted activation curve with a large enough effect in the signal ratio in the repeat runs, not every such curve was filed as active; the % refers to the signal ratio)
Method in brief: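 Wild-type CHO-K1 cells, plated overnight, exposed 3hr at 37C to 15 concentrations (0.76% DMSO final). Lysed, then HTRF anti-pH2AX (S139) cryptate and anti-H2AX-d2 antibodies, 24 hr room temperature; 665/620 nm emission read.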

[10] = qHTS assay to identify small molecule agonists of H2AX - cell viability counter screen (AID 1224847; calls by dose curve; also: top concentration of the series differs between compounds; nearly all actives have a fitted effect of over 30% in size)
Method in brief: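 Compounds tested at 15 concentrations were incubated 3 hr at 37C with wild-type CHO-K1 cells; cellular ATP-based luminescence (CellTiter-Glo) indicated viability.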

[11] = qHTS RealTime-Glo MT Cell Viability Assay in HepG2 cells - 24 hour (AID 1224867); also: nearly all actives have a fitted effect of over 50% in size
Method in brief: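 Viability was tracked continuously by NanoLuc luminescence from prosubstrate reduced by living HepG2 cells, at successive time points over 40 h of compound exposure. Cells with reagent were preincubated 5 h at 37 °C before compound addition.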

[12] = qHTS RealTime-Glo MT Cell Viability Assay in HEK293 cells - 32 hour (AID 1224868); also: nearly all actives have a fitted effect of over 50% in size; also: potency is read from the fitted curve at half-maximal effect; as to activity change, negative = cytotoxic: top concentration of the series differs between compounds
Method in brief: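 Viability tracked continuously by luminescence as live cells reduce a prosubstrate for NanoLuc; HEK293 cells preincubated 5 h, compound-treated at 37 C, and read at 0, 8, 16, 24, 32 and 40 h.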

[13] = qHTS RealTime-Glo MT Cell Viability Assay in HepG2 cells - 40 hour (AID 1224870); also: nearly all actives have a fitted effect of over 50% in size
Method in brief: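 HepG2 cells (600/well) mixed with RealTime-Glo MT reagent, settled 5 h at 37 C/5% CO2 before compound addition. Nonlytic NanoLuc luminescence from viable-cell prosubstrate reduction read repeatedly during 40 h treatment at 37 C.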

[14] = qHTS assay to identify small molecule antagonists of the estrogen related receptor signaling pathway with the pleiotropic PPARgamma coactivator (PGC) from Tox21 10K library (AID 1224841; call rule not given here)
Method in brief: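 PGC/ERR cell line, 2,000 cells/well; 6 h pre-incubation 37 C/5% CO2; compounds (DMSO) pinned in; 18 h, 37 C; One-Glo, 30 min RT; luminescence.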

[15] = qHTS assay to identify small molecule agonists of the estrogen related receptor signaling pathway with the pleiotropic PPARgamma coactivator (PGC) from Tox21 10K library (AID 1224842); also: nearly all actives have a fitted effect of over 15% in size
Method in brief: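 PGC/ERR reporter cell line, 2,000 cells per well, incubated 6 h at 37 C before 23 nL compound in DMSO was added. After 18 h at 37 C, One-Glo luminescence read following 30 min at room temperature.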

[16] = qHTS assay to identify small molecule agonists of the hypoxia (HIF-1) signaling pathway (AID 1224846; active = well fitted activation curve with a large enough effect in the signal ratio in the repeat runs, not every such curve was filed as active; the % refers to the signal ratio)
Method in brief: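 Cell line: CellSensor HRE-bla ME-180; 2,000 cells/well; 0.5% dialyzed FBS; 5 h preincubation; DMSO compound pin transfer; 17 h, 37C, 5% CO2; CCF4-AM added; bla FRET signal scored for activation.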

[17] = qHTS assay to identify small molecule antagonists of the estrogen related receptor (ERR) signaling pathway from Tox21 library (AID 1224848); also: nearly all actives have a fitted effect of over 50% in size
Method in brief: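 Luminescent reporter read-out (ONE-Glo) from NTP's ERR cell line after 18 h treatment at 37 C with DMSO-dissolved Tox21 compounds; cells pre-plated 6 h beforehand at 2,000 per well.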

[18] = qHTS assay to identify small molecule agonists of the estrogen related receptor (ERR) signaling pathway from Tox21 library (AID 1224849; calls by dose curve; also: nearly all actives have a fitted effect of over 15% in size); details: ERR reporter cell line, ONE-Glo luciferase, 18 h; at 92.4 µM (top of the series) unless noted
Method in brief: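 ERR cells, 6 h pre-incubation 37 C/5% CO2; cpd in DMSO pinned; 18 h 37 C; ONE-Glo added, 30 min RT; luminescence read. Agonist mode, qHTS.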

[19] = A CellTox Green Cytotoxicity Assay to monitor cytotoxicity in HEK293 cells - 0 hour (AID 1224869); also: nearly all actives have a fitted effect of over 50% in size
Method in brief: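 Nonlytic real-time cytotoxicity: HEK293 + CellTox Green reagent plated, 5 h preincubation, pintool compound addition (23 nL in DMSO), 37 C for 40 h, fluorescence measured at successive time points.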

[20] = molecular target: Nuclear receptor subfamily 1 group I member 3 (Homo sapiens) (UniProt Q14994); experiment: qHTS assay to identify small molecule antagonists of the constitutive androstane receptor (CAR) signaling pathway (AID 1224838);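 also: HepG2 cells stably expressing hCAR with CYP2B6 luciferase reporter stimulated by CITCO; nearly all actives have a fitted effect of over 40% in size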; also: potency is read from the fitted curve at half-maximal effect
Method in brief: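 HepG2-CYP2B6-hCAR cells; 4 h pre-incubation; cpd (15 conc) + CITCO 50 nM final; 24 h, 37 C/5% CO2; ONE-Glo, luminescence.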

Chain of Thyrotropin receptor (Homo sapiens) (P16473 whole entry, looked up): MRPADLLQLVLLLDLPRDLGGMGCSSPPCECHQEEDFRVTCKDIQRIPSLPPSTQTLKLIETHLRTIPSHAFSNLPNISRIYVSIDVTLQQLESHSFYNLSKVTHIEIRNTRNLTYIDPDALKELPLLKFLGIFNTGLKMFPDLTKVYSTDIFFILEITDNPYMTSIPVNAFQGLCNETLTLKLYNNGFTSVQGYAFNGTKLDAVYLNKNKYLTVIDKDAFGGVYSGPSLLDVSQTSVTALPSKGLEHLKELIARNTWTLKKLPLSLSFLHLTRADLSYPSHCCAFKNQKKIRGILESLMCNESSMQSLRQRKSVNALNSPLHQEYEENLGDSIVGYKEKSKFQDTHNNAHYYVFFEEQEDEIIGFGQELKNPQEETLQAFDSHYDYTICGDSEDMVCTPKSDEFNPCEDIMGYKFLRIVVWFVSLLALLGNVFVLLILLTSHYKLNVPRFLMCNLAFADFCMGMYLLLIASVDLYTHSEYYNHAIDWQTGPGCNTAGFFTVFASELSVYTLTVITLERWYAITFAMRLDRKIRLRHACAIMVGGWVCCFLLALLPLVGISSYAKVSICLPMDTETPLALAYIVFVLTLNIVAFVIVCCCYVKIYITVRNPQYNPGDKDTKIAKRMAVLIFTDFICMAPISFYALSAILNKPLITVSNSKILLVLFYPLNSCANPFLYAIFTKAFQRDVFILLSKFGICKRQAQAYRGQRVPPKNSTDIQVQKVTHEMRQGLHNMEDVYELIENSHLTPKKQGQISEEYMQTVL
Chain of Nuclear receptor subfamily 1 group I member 3 (Homo sapiens) (Q14994 whole entry, looked up): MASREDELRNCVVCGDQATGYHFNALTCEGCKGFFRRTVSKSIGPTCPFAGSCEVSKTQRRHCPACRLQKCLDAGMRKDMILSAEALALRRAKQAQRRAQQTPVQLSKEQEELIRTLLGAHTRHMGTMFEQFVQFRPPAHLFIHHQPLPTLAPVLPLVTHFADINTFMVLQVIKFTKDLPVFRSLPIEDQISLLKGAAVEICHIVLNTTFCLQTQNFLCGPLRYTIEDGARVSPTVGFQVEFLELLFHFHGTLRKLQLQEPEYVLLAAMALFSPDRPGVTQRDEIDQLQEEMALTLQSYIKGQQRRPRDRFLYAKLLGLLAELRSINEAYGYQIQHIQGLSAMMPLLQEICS
Chain of Luciferin 4-monooxygenase (Photinus pyralis) (P08659 whole entry, looked up): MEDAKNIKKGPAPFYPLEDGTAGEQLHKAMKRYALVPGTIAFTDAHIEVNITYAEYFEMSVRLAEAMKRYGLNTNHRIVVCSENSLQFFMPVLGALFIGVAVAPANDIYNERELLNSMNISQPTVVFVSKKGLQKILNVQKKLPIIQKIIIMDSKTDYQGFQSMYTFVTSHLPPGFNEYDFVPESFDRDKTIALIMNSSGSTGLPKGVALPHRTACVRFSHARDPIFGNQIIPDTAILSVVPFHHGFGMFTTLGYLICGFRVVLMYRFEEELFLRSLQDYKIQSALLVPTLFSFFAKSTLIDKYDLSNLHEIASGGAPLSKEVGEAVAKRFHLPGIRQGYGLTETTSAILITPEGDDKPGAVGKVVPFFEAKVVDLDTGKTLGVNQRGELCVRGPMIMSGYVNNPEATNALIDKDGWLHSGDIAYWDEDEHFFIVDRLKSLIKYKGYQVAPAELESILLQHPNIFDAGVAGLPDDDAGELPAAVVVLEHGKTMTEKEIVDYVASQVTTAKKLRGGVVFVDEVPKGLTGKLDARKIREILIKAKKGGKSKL

CC(=N\O)/C(C)=N/O
Potency [1]: inactive
Potency [2]: inactive
Potency [3]: inactive
Potency [4]: inactive
Potency [5]: inactive
Potency [6]: inactive
Potency [7]: inactive
Potency [8]: inactive
Potency [9]: inactive
Potency [10]: inactive
Potency [11]: inactive
Potency [12]: inactive
Potency [13]: inactive

[O]=[Bi]
viability change, negative = cytotoxic [1]: 0.391% [at 8.39 µM]
activity change, negative = inhibition [2]: 1.77% [at 10.5 µM]
viability change, negative = cytotoxic [3]: 0.628% [at 8.39 µM]
activity change, negative = cytotoxicity [4]: -5.97% [at 8.39 µM]
viability change, negative = cytotoxic [6]: -7.88% [at 8.39 µM]
Potency [14]: 2.11 µM (active)
activation [15]: -4.11% [at 8.39 µM]
activity change, negative = cytotoxicity [8]: 28.4% [at 6.97 µM]
activation (H2AX phosphorylation) [9]: -0.036% [at 14 µM]
activation [16]: 0% [at 7.01 µM]
activity change, negative = cytotoxicity [10]: 2.81% [at 14 µM]
activity, negative = inhibition [17]: -9.31% [at 8.39 µM]
activity change, positive = activation [18]: -10.5% [at 8.39 µM]
activity change, negative = cytotoxicity [11]: 3.35% [at 6.97 µM]
activity change, negative = cytotoxic [12]: 4.51% [at 6.97 µM]
cytotoxicity [19]: -1.07% [at 6.97 µM]
activity change, negative = cytotoxic [13]: 9.58% [at 6.97 µM]

CC(=O)Oc1ccc(C(=C2CCCCC2)c2ccc(OC(C)=O)cc2)cc1
Potency [1]: inactive
Potency [2]: inactive
Potency [3]: inactive
Potency [4]: inactive
Potency [20]: inactive
Potency [6]: inactive
Potency [7]: inactive
Potency [8]: inactive
Potency [9]: inactive
outcome [16]: inactive
Potency [10]: inactive
Potency [11]: inactive
Potency [12]: inactive
Potency [19]: inactive
Potency [13]: inactive

CN1CCCN=C1/C=C/c1cccs1
Potency [1]: inactive
Potency [2]: inactive
Potency [3]: inactive
Potency [4]: inactive
Potency [5]: inactive
Potency [6]: inactive
Potency [7]: inactive
Potency [8]: inactive
Potency [9]: inactive
Potency [10]: inactive
Potency [11]: inactive
Potency [12]: inactive
Potency [13]: inactive

O=C(O)c1ccc(CO)o1
Potency [1]: inactive
Potency [2]: inactive
Potency [4]: inactive
Potency [20]: inactive
Potency [5]: inactive
Potency [6]: inactive
Potency [7]: inactive
Potency [8]: inactive
Potency [9]: inactive
outcome [16]: inactive
Potency [10]: inactive
Potency [11]: inactive
Potency [12]: inactive
Potency [13]: inactive

C=CC(C)(C)CC(=O)OC
Potency [1]: 1.22 µM (active)
Potency [2]: inactive
Potency [20]: 15.4 µM (active)
Potency [5]: inactive
Potency [7]: inactive
Potency [8]: 12.3 µM (active)
outcome [16]: inactive
Potency [10]: inactive
Potency [11]: inactive
Potency [12]: 1.38 µM (active)
Potency [19]: inactive
Potency [13]: inactive

O=C(CCCN1CCN(c2ccc(F)cc2)CC1)NC1c2ccccc2CSc2ccccc21 (stereo not drawn)
Potency [1]: inactive
Potency [2]: inactive
Potency [20]: 29.8 µM (active)
Potency [5]: inactive
Potency [6]: inactive
Potency [7]: inactive
Potency [8]: inactive
Potency [9]: inactive
outcome [16]: inactive
Potency [12]: 19 µM (active)
Potency [19]: inactive

N#C/C(=C1\SCC(c2ccccc2Cl)S1)n1ccnc1 (stereo not drawn)
Potency [1]: inactive
Potency [2]: inactive
Potency [4]: inactive
Potency [20]: inactive
Potency [6]: inactive
Potency [7]: inactive
Potency [8]: inactive
Potency [9]: inactive
outcome [16]: inactive
Potency [10]: inactive
Potency [11]: inactive
Potency [19]: inactive
Potency [13]: inactive

From PubChem BioAssay (Tox21)
